A selection: hits, their analogues and other compounds. The true share with any hit is near 1.2%.
CCT chaperon mod: High-Throughput Screening for Modulators of Cytosolic Chaperonin Activity. purified chaperonin ATPase assay, HTRF ADP detection, 30 min. activity change, % (no concentration beside the values), hits read low. 0.3% of 360,000 active. AID 651819, 2012; in the data active = activity change below about -30%; also: % is scaled to controls: 0 for no effect and ±100 for the full control effect
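ATPase activity: ADP formed was measured by HTRF Transcreener (665/615 nm ratio) after 30 min at 37 deg C with 10 uM ATP. Compounds screened at one 76 uM concentration against 40 or 20 nM TRiC in Tris pH 7.4/KCl/MgCl2/DTT buffer.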
TSHR antagonist: Antagonists of the Thyroid Stimulating Hormone Receptor: HTS campaign; Thyrotropin receptor (Homo sapiens), P16473; 0.2% of 330,000 active; AID 504810, 2011; activity change, negative = inhibition, % at 11.5 µM; TSHR-expressing cells, TSH-stimulated cAMP HTRF, 2 h; hits give low values;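 active = activity change below a set negative limit, meaning inhibition stronger than a set level, cut at about -70% in these data; inconclusive = activity change between two set negative limits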; also: % is scaled to controls: 0 for no effect and ±100 for the full control effect
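TSHR-expressing cells were treated with compounds, then stimulated with TSH at EC80 (4nM final) for 2 hours at 37 deg C. Cellular cAMP was measured by HTRF competition between lysate cAMP and cAMP-d2 for a cryptate-labelled anti-cAMP antibody.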
gsp agonist: qHTS for Agonist of gsp, the Etiologic Mutation Responsible for Fibrous Dysplasia/McCune-Albright Syndrome: qHTS | AID 624287, 2012 | 0.13% of 340,000 active | Potency, µM (top dose mostly 76.9 µM), inactives show top-dose activation (cAMP increase), actives largely listed as activators | gsp mutant cells, cAMP HTRF, 30 min; active = well fitted activation curve with a large enough effect; inconclusive = small, poorly fitted or top-dose-only effect, or another doubt; inactive = no such curve, though single readings can be large or run the other way; cell line not stated here;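 also: phosphodiesterase inhibitor Ro 20-1724 added with compounds to block cAMP breakdown; potency is read from the fitted curve at half-maximal effect; nearly all actives have a fitted effect of over 60% in size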
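Cells in DMEM/10% FBS with G418 were pretreated with compounds in DMSO plus […] (300 uM stock) for 30 min at 37C. cAMP was measured by HTRF (cAMP-d2 plus anti-cAMP antibody-K) after 30 min at room temperature.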
uPA surface inh: qHTS for Inhibitors of Cell Surface uPA Generation | AID 540303, 2011 | Potency, µM (titrated, usually from 38.3 µM), for the others: top-dose activity change, negative = inhibition, usual class: inhibitors | cell surface uPA generation assay, qHTS | 0.31% of 330,000 active; active = well fitted inhibition curve with a large enough effect; inconclusive = small, poorly fitted or top-dose-only effect; inactive = no such curve, though single readings can be large or run the other way; tested in mouse RAW 264.7 cells; also: potency is read from the fitted curve at half-maximal effect; % is scaled to controls: 0 for no effect and ±100 for the full control effect; nearly all actives have a fitted effect of over 55% in size
gsp antagonist: qHTS for Antagonists of gsp, the Etiologic Mutation Responsible for Fibrous Dysplasia/McCune-Albright Syndrome: qHTS; gsp-mutant cells, cAMP HTRF, 30 min; Potency, µM (titrated, usually from 76.9 µM), for inactives: at the top dose activity change, negative = inhibition, hits mostly inhibitors; 0.4% of 340,000 active; AID 624288, 2012; calls by dose curve; cell line not stated here;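 also: intracellular cAMP measured with PDE inhibitor Ro 20-1724 present during compound exposure; potency is read from the fitted curve at half-maximal effect; % is scaled to controls: 0 for no effect and ±100 for the full control effect; nearly all actives have a fitted effect of over 65% in size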
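Cells, 2000/well, grown 16–24 h in DMEM 10% FBS with 0.5 mg/ml G418, then compounds plus […] (300 uM addition stock), 30 min at 37C. cAMP read by HTRF (cAMP-d2 and anti-cAMP antibody-K in lysis buffer) after 30 min RT.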
MmCpn inh: Inhibitors of TCP-1 ring complex (TRiC) of Methanococcus maripaludis (MmCpn): qHTS; Chaperonin Mm-Cpn (Methanococcus maripaludis); purified Mm-Cpn ATPase, ADP Transcreener TR-FRET; Potency, µM (series often up to 76.9 µM), without a hit: at the top dose activity, negative = inhibition, actives largely listed as inhibitors; 0.031% of 330,000 active; active = well fitted inhibition curve with a large enough effect; inconclusive = small, poorly fitted or top-dose-only effect; also: potency is read from the fitted curve at half-maximal effect; % is scaled to controls: 0 for no effect and ±100 for the full control effect; nearly all actives have a fitted effect of over 80% in size
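Quantitative HTS used 25 nM Mm-CPN and 10 uM ATP in magnesium/KCl Tris buffer, pH 7.4, with 1 mM DTT. Hydrolysis ran 30 min at 37°C; ADP was read by HTRF.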
The depositor's hits bear a star; ? = inconclusive; · = no result given; [ ] = remark or other dose.

SMILES	CCT chaperon mod	TSHR antagonist	gsp agonist	uPA surface inh	gsp antagonist	MmCpn inh
CC(C)(C)C(=O)OCCNc1nc(-c2ccccc2)nc2ccccc12	-0.8	-33.9	?	-3.3%	50.1µM*	0.7%
Cc1c(OCC(=O)NCC(O)c2ccccc2)ccc2c(-c3ccccc3)cc(=O)oc12 (centres undefined)	-3.0	6.0	·	-63.5%	28.2µM*	0.3%
Cc1ccc(OCC(=O)N2CCN(c3nnc(-c4ccc(C)cc4)c4ccccc34)CC2)cc1	-2.4	-25.8	1.2%	·	35.5µM*	0.6%
O=C1N(Cc2cccnc2)C[C@@H]2C[C@@H](c3cccc(OC4CCCC4)c3)N3CCC[C@@]123	-50.9*	5.0	-45.0%	-0.3%	-6.5%	-0.4%
O=C1/C(=C\c2ccccc2)SC(=S)N1CCC(=O)N1CCCCC1CCO (centres undefined)	-2.3	-8.2	-16.7%	3.2%	8.9%	1.1%
Cc1ccc(C(=O)NC(=C(Cl)Cl)S(=O)(=O)c2ccccc2)cc1	0.9	6.7	-11.0%	?	-18.6%	-0.4%
Cc1ccc(NC2=C(Cl)C(=O)c3ccccc3C2=O)cc1	-1.0	6.0	2.2%	-2.3%	2.1%	-3.0%
CC(C)Cc1nnc(NC(=O)c2cccc(S(=O)(=O)N3CCN(C)CC3)c2)s1	-1.3	4.5	?	-7.9%	1.5%	-1.5%
C/C=C(/C)C(=O)OC1CC(C)(C)C[C@H]2C3=CC[C@@H]4[C@@]5(C)CCC(O[C@@H]6O[C@@H](C(=O)O)[C@@H](O)C(O[C@@H]7OC[C@H](O)[C@@H](O)[C@@H]7O[C@@H]7OC(CO)C(O)[C@@H](O)[C@@H]7O)C6O[C@@H]6OC(CO)C(O)C(O)C6O)[C@@](C)(CO)[C@@H]5CC[C@]4(C)[C@]3(C)CC(O)[C@@]12CO (some centres undefined)	-1.3	-15.2	·	-9.0%	50.1µM*	0.1%
Cc1cc(C)n2cc(CSc3nnc(N)s3)nc2n1	-1.6	3.0	-19.4%	-2.5%	-7.7%	-0.1%
Cn1nc(C(=O)N2CCN(c3cccc(Cl)c3)CC2)c2c1-c1ccccc1S(=O)(=O)C2	0.5	-14.1	-25.4%	-0.9%	?	-5.8%
CC(C)(C)S(=O)N1Cc2cc(CO)cc(CCO)c2[C@@H]1CCO (some centres undefined)	-0.1	·	·	6.2%	9.1%	·
O=C1C(=O)N(CCCn2ccnc2)C(c2ccc(Br)cc2)/C1=C(\O)c1ccc2c(c1)OCCO2 (centres undefined)	0.6	16.8	?	4.9%	15.0%	-24.3%
CC(=O)Nc1cccc(NC(=O)c2cccc(-c3ccc(O)cc3)c2)c1	-70.3*	-5.9	-1.5%[15.4 µM]	-6.3%	-18.9%	4.1%
COCCNC(=S)N/N=C(\C)c1ccc(O)cc1	-2.6	3.2	-71.3%	-2.0%	0.8%	3.6%
O=C(c1c[nH]c2ccccc12)C(Cl)c1ccccc1 (centres undefined)	-1.0	2.8	-2.0%	6.31µM*	-25.8%	3.9%
O=C(CNC(=O)c1ccco1)N=Nc1c(O)n(CCc2ccccc2)c2ccccc12	-2.0	7.1	-33.6%	1.12µM*	-0.1%	-1.0%
O=[N+]([O-])c1ccc(NN=Cc2cccc3ccccc23)cc1	-0.2	·	?	1.2%	3.8%	·
Cc1sc2ncn(CC(=O)NCC(=O)N(C)Cc3ccccc3)c(=O)c2c1C	1.0	-7.4	11.2µM*	·	8.1%	-0.6%
COc1cc(NC(=O)c2cnc(NCc3ccccc3)nc2C)cc(OC)c1OC	-1.6	-3.0	-17.9%	-6.8%	-2.9%	-0.6%
CCCN(CC(=O)Nc1cccc(S(N)(=O)=O)c1)CC(=O)Nc1ccc(F)c(F)c1F	-1.3	-1.9	-58.3%	-4.2%	2.8%	-2.8%
O=C(O)c1ccc2nc(-c3ccco3)c(-c3ccco3)nc2c1	-1.9	-10.7	3.55µM*	-8.6%	-21.7%	-15.5%

Screening results deposited in PubChem by National Center for Advancing Translational Sciences (NCATS).
